Consider one compound from PubChem BioAssay AID2284072 (EPA ToxCast).

SMILES strings stand for the structures. The source made the active and inactive calls. How the source made its calls: active means hit-call score of the fitted dose curve at least 0.9, where 1 is the maximum; inactive means score below 0.9.

Chain of human CK2 (alpha1/alpha2/beta) Other Protein Kinase, CSNK2A1 (gene 1457) (P68400 whole entry, looked up): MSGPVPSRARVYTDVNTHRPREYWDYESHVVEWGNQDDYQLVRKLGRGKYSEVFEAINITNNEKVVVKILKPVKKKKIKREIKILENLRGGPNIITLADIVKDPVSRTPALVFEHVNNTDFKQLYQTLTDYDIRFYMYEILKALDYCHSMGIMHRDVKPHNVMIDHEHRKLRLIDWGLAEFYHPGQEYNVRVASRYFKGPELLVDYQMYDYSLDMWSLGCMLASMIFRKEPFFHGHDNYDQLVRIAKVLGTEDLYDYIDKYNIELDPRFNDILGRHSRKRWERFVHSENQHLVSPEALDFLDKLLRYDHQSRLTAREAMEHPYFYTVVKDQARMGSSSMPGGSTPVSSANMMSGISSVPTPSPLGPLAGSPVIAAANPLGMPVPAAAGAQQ

The target in this assay is human CK2 (alpha1/alpha2/beta) Other Protein Kinase, CSNK2A1 (gene 1457) (UniProt P68400). Nature of the assay: ERF_TW_ENZ_hCSNK2A1: Eurofins (ERF) Enzymatic Radiometric [10 uM ATP] Assay for human CK2 (alpha1/alpha2/beta) Other Protein Kinase. As for the experimental part:
ERF_TW_ENZ_hCSNK2A1 is a biochemical, single-readout assay that uses extracted gene-proteins in a cell-free assay. Measurements were taken 0.5 hour after chemical dosing in a 96-well plate. See CK2 (alpha1/alpha2/beta) Human Other Protein Kinase Enzymatic Radiometric Assay [10 uM ATP], Panlabs.ERF_TW_ENZ_hCSNK2A1 is an assay component calculated from the ERF_TW_ENZ_hCSNK2A1 assay. It is designed to measure enzyme activity using a type of enzyme reporter as detected by scintillation counting with radiometry technology.Data from the assay component ERF_TW_ENZ_hCSNK2A1 was analyzed at the assay endpoint, ERF_TW_ENZ_hCSNK2A1, in the positive analysis fitting direction relative to DMSO as the negative control and baseline of activity. Using a type of enzyme reporter, loss-of-signal activity can be used to understand changes in enzymatic activity as they relate to gene CSNK2A1. To generalize the intended target to other relatable targets, this assay endpoint is annotated to the kinase intended target family, where the subfamily is serine/threonine kinase.
CK2a1(h) is incubated with 20mM HEPES pH7.4, 0.15M NaCl, 0.1mM EDTA, 5mM DTT, 0.1% Triton X-100, 165 uM […], 10 mM MgAcetate and [gamma-33P-ATP] (specific activity and concentration as required). The reaction is 17 initiated by the addition of the Mg/ATP mix. […]
Broadly, the AC50 is the concentration at which the activity in the assay is half-maximal. Take `O=C(/C=C/c1ccc(O)cc1)CC(=O)/C=C/c1ccc(O)cc1`: the AC50 was 2250 nM (active).
